Source: PubChem
PPARg SRC1 recr – PPARgamma agonists recruiting SRC-1 coactivator, primary screen, biochemical | AID 631, 2007 | PPARgamma-SRC-1 coactivator recruitment biochemical assay | hit rate 0.41% among 200,000 | activation, % at 8 µM; in the data active means activation above about 19%
PPARg SRC-3 ag – PPARgamma agonists recruiting SRC-3 coactivator, primary screen, biochemical | activation, % at 8 µM | hit rate 0.26% among 200,000 | biochemical PPARgamma/SRC-3 coactivator recruitment assay; in the data active means activation above about 23%
SRC3 TRFRET art – TR-FRET detection interference compounds, artefact control for PPARgamma SRC-3 recruitment agonists, biochemical, TR-FRET ratio; TR-FRET ratio at 8 µM; AID 1048, 2008; hit rate 0.39% among 99,000; TR-FRET artefact counter-screen, PPARgamma/SRC-3 format; stronger effect = higher value; in the data active means TR-FRET ratio above about 2000
SRC1 TRFRET art – TR-FRET detection interference compounds, primary screen, artefact control for PPARgamma SRC-1 recruitment agonists, biochemical, TR-FRET emission ratio; TR-FRET detection artefact counter-screen; stronger effect = higher value; TR-FRET ratio at 8 µM; hit rate 0.34% among 99,000; AID 1051, 2008; in the data active means TR-FRET ratio above about 2300
TR-FRET SRC-2 ct – TR-FRET signal artefacts, primary screen, artefact control for PPARgamma SRC-2 agonist project, biochemical | TR-FRET artefact counter-screen; stronger effect = higher value | TR-FRET ratio at 8 µM | hit rate 0.4% among 200,000 | AID 1049, 2008; in the data active means TR-FRET ratio above about 2000
PPARg SRC-2 ag – agonists of PPARg-SRC-2 recruitment, primary screen, biochemical, HTS. Peroxisome proliferator-activated receptor gamma (Homo sapiens), P37231. PPARgamma LBD-SRC-2 recruitment. activation, % at 8 µM. hit rate 0.34% among 200,000
PPARg SRC2 ag – agonists of PPARgamma SRC-2 coactivator recruitment, confirmation, biochemical, HTS | shares compounds with PPARg SRC-3 ag | biochemical SRC-2 recruitment by PPARgamma | activation, % at 8 µM | hit rate 52% among 790 | AID 1297, 2008
PPARg SRC1 ag – PPARgamma agonists recruiting SRC-1 coactivator, confirmation, biochemical; shares compounds with PPARg SRC-3 ag; PPARgamma–SRC-1 coactivator recruitment biochemical assay; activation, % at 8 µM; hit rate 43% among 790; AID 1300, 2008; in the data active means activation above about 20%
PPARg SRC3 ag – PPARgamma-driven SRC-3 coactivator recruitment agonists, confirmation, biochemical. activation, % at 8 µM. biochemical PPARgamma-SRC-3 coactivator recruitment, agonist mode. shares compounds with PPARg SRC-3 ag. hit rate 29% among 790; in the data active means activation above about 24%
Each line names hits and unclear results; the compound was inactive in the other large screens (follow-up assays come after a bar, where shown). Rows were chosen to be rich in hits. Some 0.84% of all compounds tested hit in one or more screens of this group. Unless noted, no stated cut-off is given here; in the data, active means activation above about 22%; inactive means the rest.

C(=N\Nc1nc2ccccc2[nH]1)/c1ccncc1	none
COc1ccc(O)c(/C=N/Nc2nc3ccccc3[nH]2)c1	PPARg SRC-2 ag 26 | PPARg SRC2 ag inactive | PPARg SRC1 ag inactive | PPARg SRC3 ag inactive
CN(C)c1ccc(N2CN=C3SCC(=O)N3C2)cc1	PPARg SRC1 recr 50, PPARg SRC-3 ag 86, TR-FRET SRC-2 ct 2229, PPARg SRC-2 ag 64 (no result: SRC3 TRFRET art, SRC1 TRFRET art) | PPARg SRC2 ag inactive | PPARg SRC1 ag inactive | PPARg SRC3 ag inactive
COc1ccc2c(c1)O[C@@H](c1cccc(C(F)(F)F)c1)[C@H](OC(=O)N[C@H]1CCCc3ccccc31)C2=O	PPARg SRC-2 ag 25 | PPARg SRC2 ag inactive | PPARg SRC1 ag inactive | PPARg SRC3 ag inactive
Cc1ccc(CN=C(Nc2ccccc2)NC2CCCCC2)cc1	none
Cn1c(=O)cc(SCC(=O)NCC2CCCO2)c2ccc(Cl)cc21 (stereo unspecified)	PPARg SRC1 recr 63.4, PPARg SRC-3 ag 112.2, TR-FRET SRC-2 ct 2967, PPARg SRC-2 ag 89.7 (no result: SRC3 TRFRET art, SRC1 TRFRET art) | PPARg SRC2 ag 42.9 | PPARg SRC1 ag 27.9 | PPARg SRC3 ag 29.1
CCCC1O[C@@H]2CC3C4CCC5=CC(=O)C=C[C@]5(C)C4C(OC(C)=O)C[C@]3(C)[C@]2(C(=O)COC(C)=O)O1 (stereo partly specified)	PPARg SRC1 recr 60, PPARg SRC-3 ag 47, PPARg SRC-2 ag 38 (no result: SRC3 TRFRET art, SRC1 TRFRET art) | PPARg SRC2 ag 42 | PPARg SRC1 ag 49 | PPARg SRC3 ag 48
CNC(=S)N1N=C(c2ccc(C)cc2)CC1c1ccc(Cl)cc1 (stereo unspecified)	TR-FRET SRC-2 ct 2072, PPARg SRC-2 ag 23 (no result: SRC3 TRFRET art, SRC1 TRFRET art) | PPARg SRC2 ag inactive | PPARg SRC1 ag inactive | PPARg SRC3 ag inactive
CCN(CC)c1ccc(NC(=O)c2ccccc2Br)cc1S(=O)(=O)Nc1ccccc1OC	none
CSCCC(NC(=O)c1ccc(C(C)(C)C)cc1)C(=O)O (stereo unspecified)	none
COc1ccc2c(C)cc(=S)[nH]c2c1	PPARg SRC1 recr 32, SRC3 TRFRET art 2185, SRC1 TRFRET art 2499, TR-FRET SRC-2 ct 1987, PPARg SRC-2 ag 22 | PPARg SRC2 ag inactive | PPARg SRC1 ag inactive | PPARg SRC3 ag inactive
O=C1CN(C(=S)NC(=O)c2ccc(-c3ccccc3)cc2)CCN1	none
COc1ccc(C2CC(=O)c3cnn(-c4nc(C)cc(C)n4)c3C2)cc1 (stereo unspecified)	none
CCOC(=O)C1CCN(C(=O)CSc2cc(=O)n(CC)c3ccccc23)CC1	PPARg SRC1 recr 44, PPARg SRC-3 ag 62, TR-FRET SRC-2 ct 2661, PPARg SRC-2 ag 53 (no result: SRC3 TRFRET art, SRC1 TRFRET art) | PPARg SRC2 ag 40 | PPARg SRC1 ag 27 | PPARg SRC3 ag 27
Cc1occc1C(=O)N/N=C/C=C\c1ccccc1[N+](=O)[O-]	none
COc1cnn(-c2ccc(C)cc2)c(=O)c1SCc1ccccc1	none (no result: SRC3 TRFRET art, SRC1 TRFRET art)
CCN(CC)C(=O)c1sc2[nH]c(=S)n(-c3ccccc3)c(=O)c2c1C	PPARg SRC-2 ag 27 (no result: SRC3 TRFRET art, SRC1 TRFRET art) | PPARg SRC2 ag inactive | PPARg SRC1 ag inactive | PPARg SRC3 ag inactive
C(=N\Nc1nc2ccccc2[nH]1)/c1cccs1	PPARg SRC-3 ag 28 (no result: SRC3 TRFRET art, SRC1 TRFRET art) | PPARg SRC2 ag inactive | PPARg SRC1 ag inactive | PPARg SRC3 ag inactive
COc1ccc(S(=O)(=O)N(C)C)cc1NC(=O)Cc1cccs1	none
COc1ccc(OC)c(NC(=O)CSc2nnc(-c3cccnc3)s2)c1	none
ClCc1csc(-c2ccccc2Cl)n1	SRC3 TRFRET art 2168, TR-FRET SRC-2 ct 2108, PPARg SRC-2 ag 25 | PPARg SRC2 ag 28 | PPARg SRC1 ag 22 | PPARg SRC3 ag inactive
